Measurements from PubChem BioAssay (NCATS).
The source made the active and inactive calls. Calls follow the shape of the dose curve; as a rule, active = well fitted curve in the direction sought with a large enough effect; inactive = no such curve, though single readings can be large or run the other way.

What follows are compounds tested against Alpha-galactosidase (Coffea arabica) (UniProt Q42656) (assay: Counterscreen for Glucocerebrosidase Inhibitors: qHTS Assay for Coffee Bean alpha-Galactosidase at pH 5.9 (AID 998)). Settings: coffee bean alpha-galactosidase enzyme assay; series mostly up to 76.9 µM.
Chain of Alpha-galactosidase (Coffea arabica) (Q42656 whole entry, looked up): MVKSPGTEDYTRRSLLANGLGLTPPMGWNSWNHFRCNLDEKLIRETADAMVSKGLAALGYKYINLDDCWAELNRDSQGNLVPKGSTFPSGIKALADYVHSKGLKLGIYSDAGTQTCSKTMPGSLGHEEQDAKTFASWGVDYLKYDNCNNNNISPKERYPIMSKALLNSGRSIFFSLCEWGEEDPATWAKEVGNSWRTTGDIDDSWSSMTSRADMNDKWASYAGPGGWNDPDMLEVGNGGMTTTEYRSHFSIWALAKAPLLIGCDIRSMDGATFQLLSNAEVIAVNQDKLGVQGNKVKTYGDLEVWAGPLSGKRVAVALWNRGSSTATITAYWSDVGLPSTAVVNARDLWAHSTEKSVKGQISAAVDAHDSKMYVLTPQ
Source text: NIH Chemical Genomics Center [NCGC]
NIH Molecular Libraries Screening Centers Network [MLSCN]
PI Name: Zheng, Wei [NIH]
Alpha-galactosidase is a homodimeric glycoprotein that hydrolyzes the terminal alpha-galactosyl moieties from glycolipids and glycoproteins. Deficiency of this enzyme results in Fabry Disease with progressive accumulation of globotriaosylceramide and other glycosphingolipids in vascular endothelial cells that causes renal failure, myocardial infarction and stroke, and premature death in patients. It has reported that the improper folding and trafficking of alpha-galactosidase resulted from the genetic mutations may account for a significant numbers of Fabry patients. […] We optimized this coffee bean alpha-galactosidase assay in 1536-well plate format as a counter-screen assay for identifying the selective small molecule inhibitors of other lysosomal enzymes.
NCGC Assay Protocol Summary:
This is a fluorogenic enzyme assay with 4-Methylumbelliferyl alpha-D-galactopyranoside as the substrate and green coffee bean […] (from Sigma-Aldrich) as the enzyme preparation. Upon the hydrolysis of this fluorogenic substrate, the resulting product, […]. 4-Methyllumbelliferone, can be excited at 365 nm and emits at 440 nm which can be detected by a standard fluorescence plate reader. Data were normalized to the controls for basal activity (without enzyme) and 100% activity (with enzyme). In the AC50 values were determined from concentration-response data modeled with the standard Hill equation.
Assay buffer: 50 mM citric acid, 0.005% Tween-20, pH 5.9. (pH 5.9 is an optimal condition for this enzyme assay.)
1536-well assay protocol for the coffee bean alpha-galactosidase:
(1) Add 2 ul/well of enzyme (2 nM final)
(2) Add 23 nL compounds in DMSO solution. The final titration was 0.7 nM to 77 uM.
(3) Add 1 ul of substrate (80 uM final)
(4) Incubate at room temperature for 20 min.
(5) Add 2 ul stop solution (1M NaOH and 1M Glycine mixture, pH 10)
(6) Detect the assay plate in a ViewLux plate reader (PerkinElmer) with Ex=365 nm and Em=440nm.
Keywords: Alpha-galactosidase, Fabry Disease, pharmacological chaperone, chaperone therapy, high throughput screening, alpha-galactosidase inhibitor, MLSMR, MLSCN, NIH Roadmap, qHTS and NCGC
With C=C(C)[C@H]1Cc2c(ccc3c2O[C@H]2COc4cc(OC)c(OC)cc4[C@@H]2C3=O)O1 the outcome was “inactive”.
In the case of CC(C)(C)c1cc(/C=C(\C#N)C(N)=S)cc(C(C)(C)C)c1O, the outcome is reported as “inactive”.
In the case of C[C@H](NCCc1ccc(O)cc1)[C@@H](O)c1ccc(O)cc1, the outcome is reported as “inactive”.
For CC(C)C[C@H](N)CSSC[C@@H](N)CC(C)C, the outcome was “inactive”.
N[C@@H](CO)C(=O)O was tested, and the outcome was “inactive”.
With CO[C@]1(C2=NCCN2)COc2ccccc2O1 the outcome was “inactive”.
For CC1=C(C(=O)O)N2C(=O)[C@@H](NC(=O)[C@@H](N)c3ccccc3)[C@@H]2SC1, the outcome was “inactive”.
With OCCN1CCN(CC/C=C2\c3ccccc3Sc3ccc(C(F)(F)F)cc32)CC1 the outcome was “inactive”.
With C=CCN1CCc2cc(O)c(O)cc2[C@H](c2ccccc2)C1 the outcome was “inactive”.
C[C@H](Oc1ccc(Oc2cnc3ccc(Cl)cc3n2)cc1)C(=O)O was tested, and the outcome was “inactive”.
CN1C[C@@H](C(=O)N[C@]2(C)O[C@]3(O)[C@H]4CCCN4C(=O)[C@H](Cc4ccccc4)N3C2=O)C[C@H]2c3cccc4[nH]cc(c34)C[C@@H]21 was tested, and the outcome was “inactive”.
In the case of COC1=C(OC)C(=O)c2ccccc2C1=O, the outcome is reported as “inactive”.
In the case of C/C=C1\C(=O)C[C@@H]2[C@@H]3CCC4=CC(=O)CC[C@@]4(C)[C@H]3CC[C@@]12C, the outcome is reported as “inactive”.
In the case of Cc1cc(N)c2ccccc2[n+]1CCCCCCCCCCCCCC[n+]1c(C)cc(N)c2ccccc21, the outcome is reported as “inactive”.
In the case of C[C@@H]1O[C@@H](n2cc(F)c(=O)[nH]c2=O)[C@H](O)[C@@H]1O, the outcome is reported as “inactive”.
With CN1CCN([C@@H]2Cc3ccccc3Sc3ccc(Cl)cc32)CC1 the outcome was “inactive”.
In the case of O[C@H](CN1CCN(c2cccc(Cl)c2)CC1)C(c1ccccc1)c1ccccc1, the outcome is reported as “inactive”.
In the case of Nc1ncnc2c1nc(Br)n2[C@@H]1O[C@H]2COP(=O)(O)O[C@@H]2[C@H]1O, the outcome is reported as “inactive”.
c1ccc([C@@H]2CN3CCSC3=N2)cc1 was tested, and the outcome was “inactive”.
In the case of CN=C(NC#N)Nc1ccc(C2=NNC(=O)C[C@@H]2C)cc1, the outcome is reported as “inactive”.
CCCCCCCCCCCCCCCCCC(=O)NC[C@@H](COP(=O)([O-])OCC[N+](C)(C)C)OCC was tested, and the outcome was “inactive”.
Nc1nc(Nc2ccccc2)nc2c1ncn2[C@@H]1O[C@@H](CO)[C@H](O)[C@@H]1O was tested, and the outcome was “inactive”.
Nc1ncnc2c1ncn2[C@@H]1O[C@@H](C(=O)NC2CC2)[C@H](O)[C@@H]1O was tested, and the outcome was “inactive”.
For COc1ccc([C@H]2Sc3ccccc3N(CCN(C)C)C(=O)[C@H]2OC(C)=O)cc1, the outcome was “inactive”.
For CCCCCCCCCCCCCCC/C=C\[C@H](O)[C@@H](NC(=O)CCCCCCCCCCCCC)OC (tested in a mixture with another compound), the outcome was “inactive”.
For CC(C)(O)[C@H]1[C@H]2OC(=O)[C@@H]1[C@]1(O)C[C@H]3O[C@]34C(=O)O[C@H]2[C@]14C (tested in a mixture with another compound), the outcome was “inactive”.
In the case of CN1[C@@H]2CC[C@H]1CC(NC(=O)c1nn(C)c3ccccc13)C2 (stereo not given in full), the outcome is reported as “inactive”.
COc1cc2c(cc1O)CC[C@@H]1[C@@H]2CC[C@@]2(C)[C@H](O)CC[C@H]12 was tested, and the outcome was “inactive”.
With Nc1ncnc2c1nc(Sc1ccc(Cl)cc1)n2[C@@H]1O[C@H]2COP(=O)(O)O[C@@H]2[C@H]1O the outcome was “inactive”.
With O=C1OC(=O)[C@@H]2[C@@H]1[C@@H]1CC[C@H]2O1 the outcome was “inactive”.
With NC(=O)c1ncn([C@@H]2O[C@@H](CO)[C@@H](O)[C@H]2O)c1O the outcome was “inactive”.
With Cc1cccc(C)c1NC(=O)C[N+](C)(C)C the outcome was “inactive”.
With C[C@@H](CCc1ccc(O)cc1)NCCc1ccc(O)c(O)c1 the outcome was “inactive”.
In the case of O=C(O)C[C@@H]1CCCc2ccccc2[C@H]1O, the outcome is reported as “inactive”.
C[C@@H]1CCN=C(N)S1 was tested, and the outcome was “inactive”.
With CC1CCN(CC[C@@H]2CCCN2S(=O)(=O)c2cccc(O)c2)CC1 the outcome was “inactive”.
In the case of NC(=O)C1=CN([C@@H]2O[C@@H](COP(=O)(O)OP(=O)(O)OC[C@@H]3O[C@H](n4cnc5c(N)ncnc54)[C@@H](OP(=O)(O)O)[C@@H]3O)[C@H](O)[C@@H]2O)C=CC1, the outcome is reported as “inactive”.
CCN1C[C@]2(C)CC[C@@H](O)[C@]34[C@@H]5CC6[C@@H](OC)C[C@@](O)([C@H]5[C@@H]6O)[C@@H](C[C@@H]23)[C@H]14 was tested, and the outcome was “inactive”.
C[C@@H](COc1ccccc1)N(CCCl)Cc1ccccc1 was tested, and the outcome was “inactive”.
CN[C@@H](CC(C)C)C(=O)N[C@@H]1C(=O)N[C@H](CC(N)=O)C(=O)N[C@H]2C(=O)N[C@H]3C(=O)N[C@H](C(=O)N[C@H](C(=O)O)c4cc(O)cc(O)c4-c4cc3ccc4O)[C@H](O)c3ccc(c(Cl)c3)Oc3cc2cc(c3O[C@@H]2O[C@@H](CO)[C@@H](O)[C@@H](O)[C@H]2O[C@H]2C[C@](C)(N)[C@H](O)[C@H](C)O2)Oc2ccc(cc2Cl)[C@@H]1O was tested, and the outcome was “inactive”.
